Reference: PubChem BioAssay AID2156 (Johns Hopkins Ion Channel Center, 2009)
Hit rate of the full screen: of about 310,000 compounds, about 3,400 (1.1%) were called active. The list comes from a sample in which actives are over-represented; it also holds similar structures and randomly drawn compounds. A number with no mark means an inactive call.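 The calls were made as follows: active = fluorescence ratio B-score at most minus 3 library SDs, with starting brightness B-score within 2 library SDs (cut at about -5.5 in these data); inactive = the rest, inconclusive results apart.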

biological target: Potassium voltage-gated channel subfamily KQT member 2 (Rattus norvegicus) (UniProt O88943); experiment: rat KCNQ2 potassium channel inhibitors, primary screen, cell-based, CHO-K1, FluxOR thallium flux, B-score (AID 2156); settings: 20 min, at 10 µM; stronger effect = lower value
Sequence (O88943 whole entry, looked up): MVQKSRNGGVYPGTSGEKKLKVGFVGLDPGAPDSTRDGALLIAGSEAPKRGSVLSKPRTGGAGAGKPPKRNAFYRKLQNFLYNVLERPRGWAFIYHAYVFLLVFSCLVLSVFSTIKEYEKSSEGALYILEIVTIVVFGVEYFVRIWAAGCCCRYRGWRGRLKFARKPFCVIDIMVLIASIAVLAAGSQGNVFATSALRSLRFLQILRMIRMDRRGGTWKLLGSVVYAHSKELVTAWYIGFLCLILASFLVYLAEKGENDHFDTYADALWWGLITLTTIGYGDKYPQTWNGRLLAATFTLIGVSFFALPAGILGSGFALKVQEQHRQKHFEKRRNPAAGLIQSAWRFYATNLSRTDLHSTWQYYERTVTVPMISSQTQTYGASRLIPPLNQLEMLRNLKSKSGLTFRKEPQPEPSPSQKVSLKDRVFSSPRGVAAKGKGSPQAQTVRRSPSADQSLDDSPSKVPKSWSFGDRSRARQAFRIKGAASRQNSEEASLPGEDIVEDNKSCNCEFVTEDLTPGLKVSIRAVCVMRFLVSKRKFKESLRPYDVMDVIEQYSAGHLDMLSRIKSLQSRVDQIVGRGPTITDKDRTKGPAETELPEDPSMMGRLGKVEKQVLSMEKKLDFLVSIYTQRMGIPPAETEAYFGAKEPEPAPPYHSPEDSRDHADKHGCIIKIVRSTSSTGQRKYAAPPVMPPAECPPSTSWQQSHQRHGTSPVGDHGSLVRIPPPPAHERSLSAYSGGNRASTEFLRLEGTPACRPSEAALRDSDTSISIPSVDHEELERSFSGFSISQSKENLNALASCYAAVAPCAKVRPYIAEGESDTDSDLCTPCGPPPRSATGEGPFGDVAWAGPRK

Row | SMILES | B-score
1 | O=C(CNC(=O)C12CC3CC(CC(C3)C1)C2)OCC(=O)N1CCCCC1 | inactive
2 | CC1CCC(NC(=O)C2c3ccccc3C(=O)N2Cc2ccc3c(c2)OCO3)CC1 (stereo unspecified) | -6.13 (active)
3 | OCCCNc1nc(-c2ccccc2)c2cc(Cl)ccc2n1 | inactive
4 | O=C(COC(=O)c1cccs1)Nc1ccccc1Cl | -0.17
5 | COc1ccc(/C(C)=N/NC(=O)CCC(=O)Nc2ccc(Cl)cc2Cl)c(OC)c1 | -2.5
6 | CCC(C)n1c(-c2cc(OC)c(OC)c(OC)c2)nc2nc3ccccc3nc21 (stereo unspecified) | -6.81 (active)
7 | CC1(C)Cc2ccccc2/C(=C/C(=O)c2ccccc2)N1 | -5.67 (active)
8 | C=CCOC(=O)C1=C(C)NC(SCC(=O)OCC)=C(C#N)C1c1ccc(C)cc1 (stereo unspecified) | -6.37 (active)
9 | COc1ccccc1NC(=O)[C@H](COCc1ccccc1)NC(=O)OC(C)(C)C | -6.32 (active)
10 | COc1ccc(Cl)cc1NC(=O)c1cccc(N2C(=O)C3CC=CCC3C2=O)c1 (stereo unspecified) | -0.4
11 | COc1cccc(NC(=O)CSc2nccn(-c3ccc4c(c3)OCCO4)c2=O)c1 | -2.03
12 | O=C1[C@H]2[C@@H](c3ccc(Cl)cc3)N3C(=O)N(c4cccc(F)c4)C(=O)[C@@]3(Cc3ccccc3)[C@H]2C(=O)N1C1CCCCC1 | inactive
13 | c1cnc(N2CCN(c3ccc4ccccc4n3)CC2)nc1 | -0.22
14 | CCCCn1c(N)c(N(CCOC)C(=O)CSCC(=O)Nc2cccc(C)c2)c(=O)[nH]c1=O | inactive
15 | Cc1ccc(C(=O)NC2CCCC(C)C2C)cc1S(=O)(=O)N1CCCCC1 (stereo unspecified) | -3.09
16 | CCOC(=O)N1CCN(C(=O)c2ccccc2SCC(=O)NCC2CCCCC2)CC1 | inactive
17 | CCOc1ccc(NC(=O)COc2ccc(C(=O)NC3CCCc4ccccc43)cc2OC)cc1 (stereo unspecified) | inactive
18 | COc1ccc(NC(=O)CN(C)C(=O)c2ccc(NC3CC3)c([N+](=O)[O-])c2)cc1 | inactive
19 | O=C(Nc1cc(Cl)ccc1N1CCOCC1)c1ccc(N2CCCC2=O)cc1 | inactive
20 | COc1ccc(Cl)cc1NC(=O)CN(C)C(=O)c1cc2ccccc2cc1OC | -1.83
21 | COc1ccc2c(c1)O/C(=C\c1ccccc1O)C2=O | -0.61
22 | COc1cc(/C=C/C(=O)N2c3ccccc3Sc3ccc(C(F)(F)F)cc32)cc(OC)c1OC | -7.31 (active)
23 | Cc1ccc(-c2nn(-c3ccc(F)cc3)cc2C(=O)NCC(c2cccs2)N2CCOCC2)cc1 (stereo unspecified) | -1.75

Row | SMILES | B-score
24 | O=C(Nc1ccc(S(=O)(=O)N2CCCCC2)cc1)C1CCN(C(=O)c2ccc(F)cc2)CC1 | -0.91
25 | COc1ccc(C)cc1NC(=O)C(OC(=O)c1cccc(S(=O)(=O)N(C)c2ccccc2)c1)c1ccccc1 (stereo unspecified) | -7.07 (active)
26 | CN(CC(=O)Nc1cccc(F)c1)C(=O)C1CSC2(C)CCC(=O)N12 (stereo unspecified) | -0.47
27 | C=CCOc1ccc(/C=C/C(=O)OCC(=O)NC(C)c2ccc(F)cc2)cc1 (stereo unspecified) | inactive
28 | CN(Cc1c(F)cccc1Cl)C(=O)CNC(=O)c1ccc2c(c1)OCO2 | -1.89
29 | CCCCCCOc1ccc(OC(=O)c2cccnc2)cc1 | inactive
30 | COC(=O)[C@H](Cc1ccccc1)NC(=O)[C@@H]1C[C@H]1[C@@H](NC(=O)OCc1ccccc1)c1ccccc1 | inactive
31 | COc1ccc(-c2ccc3nnc(SCC(=O)Nc4ccc(NC(C)=O)cc4)n3n2)cc1 | -0.47
32 | C=CCn1c(SCc2csc(C)n2)nc2scc(-c3ccc(C)o3)c2c1=O | -5.75 (active)
33 | COc1ccc(NC(=O)CN(C)C(=O)Cc2coc3cc(C)c(C)cc23)cc1 | -0.02
34 | O=C(Cc1ccccc1)N1N=C(c2ccncc2)CC1(O)C(F)(F)F (stereo unspecified) | inactive
35 | O=C1Nc2cc(C(=O)N3CCC(N4CCCCC4)CC3)ccc2S/C1=C\c1ccccc1 | -6.65 (active)
36 | CS(=O)(=O)n1nc(-c2ccccc2)nc1NCc1ccco1 | -0.02
37 | COc1ccc(-c2nc(N)ncc2-c2ccc(Cl)cc2)c(O)c1 | -0.21
38 | COc1ccc(OC)c(C(=O)c2ccc(Cl)cc2)c1 | inactive
39 | Cc1cc(C)c(NC(=O)C[N+](C)(C)CC(O)COc2cccc3ccccc23)c(C)c1 (stereo unspecified) | inactive
40 | Cc1ccc(N2C(=O)C3C(c4ccccc4)(C2=O)C3(c2ccccc2)c2ccccc2)cc1 (stereo unspecified) | -9.48 (active)
41 | CC(C)CC(N=C1NC(C)(C)Cc2ccccc21)C(=O)O (stereo unspecified) | -0.08
42 | CC(=O)CC(CC(=O)NC1CCCCC1)c1ccccc1 (stereo unspecified) | inactive
43 | C=CCn1c(SCC(=O)NCC2CCCO2)nc2sc(C)c(C)c2c1=O (stereo unspecified) | inactive
44 | CCCn1nc(C(=O)NNC(=O)CSCC(=O)Nc2cc(C)on2)c2ccccc2c1=O | -2.13
45 | CCOc1ccc(NS(=O)(=O)c2ccc(C(=O)NCC(c3ccccc3OC)N3CCCC3)cc2)cc1 (stereo unspecified) | -1.58
46 | Cc1ccccc1NC(=O)C(C)OC(=O)CCC(=O)N(CC(C)C)c1c(N)n(CC(C)C)c(=O)[nH]c1=O (stereo unspecified) | inactive
